# In PubChem BioAssay (EPA / NIEHS):
# Inconclusive results are not listed. Calls of active or inactive are those of the source. The calls were made as follows, unless noted: active = hit-call score of the fitted dose curve at least 0.9, where 1 is the maximum; inactive = score below 0.9.
# Key:
# [1] = ATG_Sox_CIS: Attagene CIS-FACTORIAL HepG2 Assay for human SRY-box transcription factor (SOX) (AID 2282960); details: HepG2 Attagene cis-factorial SOX reporter, mRNA; actives raise or lower the signal
# Summary of the method: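 Using transiently transfected HepG2 cells, reporter transcription driven by cis elements was assessed 24 h after dosing. Signal was fluorescence of capillary-separated RT-PCR products, with DMSO defining baseline activity.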
# [2] = target: Transcription factor Sp1 (Homo sapiens) (UniProt P08047); assay: ATG_Sp1_CIS: Attagene CIS-FACTORIAL HepG2 Assay for human Specificity Protein 1 (Sp1) (AID 2282961); details: HepG2 Sp1 cis-reporter transcription, actives raise or lower the signal
# Summary of the method: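 After transient transfection of HepG2 cells with cis-promoter reporter units and 24 h chemical treatment, reporter transcripts were quantified by RT-PCR and capillary electrophoresis fluorescence. Gain- and loss-of-signal fitted against DMSO.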
# [3] = ATG_SREBP_CIS: Attagene CIS-FACTORIAL HepG2 Assay for human Sterol Regulatory Element Binding (SREBP) (AID 2282962); details: HepG2 Attagene cis-factorial SREBP reporter, mRNA; actives raise or lower the signal
# Summary of the method: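 Values derive from bidirectional curve fitting with DMSO as baseline. The underlying measurement is reporter mRNA from cis-element-regulated units in transiently transfected HepG2, quantified by RT-PCR and capillary electrophoresis after 24 h exposure.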
# [4] = target: Signal transducer and activator of transcription 3 (Homo sapiens) (UniProt P40763); assay: ATG_STAT3_CIS: Attagene CIS-FACTORIAL HepG2 Assay for human Signal Transducer and Activator of Transcription 3 (STAT3) (AID 2282963); details: HepG2, Attagene cis-factorial STAT3 reporter transcription; actives raise or lower the signal
# Summary of the method: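 HepG2, MRTU-transfected, 24 h dosing. RNA → RT → PCR → FAM label → HpaI → CE. Bidirectional fit vs DMSO.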
# [5] = ATG_TA_CIS: Attagene CIS-FACTORIAL HepG2 Assay for human TA Basal Promoter (AID 2282964); details: HepG2 Attagene CIS-factorial TA basal promoter reporter; actives raise or lower the signal
# Summary of the method: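 Fluorescence from labelled RT-PCR reporter fragments, separated by capillary electrophoresis, gives the signal. Cells: HepG2 transiently carrying multiple reporter units, 24 h chemical dosing. Gain or loss relative to DMSO.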
# [6] = ATG_TCF_b_cat_CIS: Attagene CIS-FACTORIAL HepG2 Assay for human T-Cell-Factor with beta-catenin (TCF/b-cat) (AID 2282965); details: HepG2 TCF/beta-catenin cis-reporter transcription, actives raise or lower the signal
# Summary of the method: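 HepG2 cells transiently transfected with multiple cis-promoter-regulated reporter transcription units, so endogenous transcription factor activity is measured. Reporter mRNA read 24 hours after dosing by RT-PCR, fluorescent labelling and capillary electrophoresis; bidirectional fitting against DMSO.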
# [7] = ATG_TAL_CIS: Attagene CIS-FACTORIAL HepG2 Assay for human TAL Basal Promoter (AID 2282966); details: HepG2 Attagene cis-factorial TAL promoter reporter; actives raise or lower the signal;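 also: background control endpoint measuring basal TAL promoter reporter mRNA not a specific factor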
# Summary of the method: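 Basal-promoter background-control endpoint from a multiplexed HepG2 reporter panel. Cells were exposed 24 h, then reporter mRNA was read by RT-PCR/CE fluorescence and fitted in both directions relative to DMSO.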
# [8] = ATG_TGFb_CIS: Attagene CIS-FACTORIAL HepG2 Assay for human Transforming Growth Factor (TGF) (AID 2282967); details: HepG2 Attagene CIS TGFb reporter, mRNA transcription; actives raise or lower the signal
# Summary of the method: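 Bidirectional fitting relative to DMSO gave the endpoint. Underlying data: reporter mRNA from HepG2 cells carrying transiently transfected cis-regulated reporter constructs, harvested 24 h after dosing and analyzed by RT-PCR and capillary electrophoresis.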
# [9] = target: Nuclear receptor subfamily 1 group I member 3 (Homo sapiens) (UniProt Q14994); assay: ATG_CAR_TRANS: Attagene TRANS-FACTORIAL HepG2 Assay for human Constitutive Androstane Receptor (CAR) (AID 2282969; active = hit-call score of the fitted dose curve at least 0.9, where 1 is the maximum;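 also: activators raise reporter mRNA above DMSO so AC50 marks induction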); details: HepG2 Attagene TRANS-FACTORIAL CAR reporter
# Summary of the method: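 Steps: transient transfection of HepG2 with multiple GAL4-UAS reporter units; 24 h compound incubation; RNA isolation, RT-PCR, 6-FAM primer extension, HpaI digest; capillary electrophoresis. Gain-of-signal relative to DMSO negative control.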
# [10] = target: Estrogen receptor (Homo sapiens) (UniProt P03372); assay: ATG_ERa_TRANS: Attagene TRANS-FACTORIAL HepG2 Assay for human Estrogen Receptor alpha (ERa) (AID 2282970; active = hit-call score of the fitted dose curve at least 0.9, where 1 is the maximum); details: HepG2 Attagene TRANS ERa GAL4 reporter, mRNA
# Summary of the method: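 Gal4-fusion ERa transactivation, measured as reporter transcript level in transiently transfected HepG2 cells. Exposure 24 h; RT-PCR plus capillary electrophoresis with fluorescence detection.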
# [11] = target: X-box-binding protein 1 (Homo sapiens) (UniProt P17861); assay: ATG_Xbp1_CIS: Attagene CIS-FACTORIAL HepG2 Assay for human X-box Binding Protein 1 (XBP1) (AID 2282972); details: HepG2 XBP1 cis-element reporter, Attagene multiplex; actives raise or lower the signal
# Summary of the method: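 Human hepatoma HepG2, cis-element reporter system, 24 h treatment; mRNA quantified by RT-PCR/CE fluorescence; fit relative to DMSO.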
# [12] = ATG_M_19_TRANS: Attagene TRANS-FACTORIAL HepG2 Assay for M19 Transcription Factor (Internal Marker) (AID 2282974; active = hit-call score of the fitted dose curve at least 0.9, where 1 is the maximum); details: HepG2 Attagene TRANS-FACTORIAL M19 internal marker reporter
# Summary of the method: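 Gain-of-signal in reporter mRNA, relative to DMSO, was scored from capillary electrophoresis fluorescence. HepG2 cells carried transiently transfected multiple reporter transcription units and were incubated with test chemicals for 24 h.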
# [13] = target: Glucocorticoid receptor (Homo sapiens) (UniProt P04150); assay: ATG_GR_TRANS: Attagene TRANS-FACTORIAL HepG2 Assay for human Glucocorticoid Receptor (GR) (AID 2282978; active = hit-call score of the fitted dose curve at least 0.9, where 1 is the maximum;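 also: activators score as hits since higher reporter transcript over DMSO is fitted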); details: HepG2 Attagene TRANS GR reporter, mRNA transcription
# Summary of the method: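 HepG2 transient transfection, multiple reporter units, GAL4-UAS under NR-GAL4 chimera control. 24 h treatment. Reporter mRNA by RT-PCR/CE fluorescence, DMSO as negative control.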
# [14] = target: Oxysterols receptor LXR-alpha (Homo sapiens) (UniProt Q13133); assay: ATG_LXRa_TRANS: Attagene TRANS-FACTORIAL HepG2 Assay for human Liver X Receptor alpha (LXRa) (AID 2282980; active = hit-call score of the fitted dose curve at least 0.9, where 1 is the maximum); details: HepG2 Attagene TRANS reporter, LXRa transactivation
# Summary of the method: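 HepG2 cells transiently transfected with GAL4-UAS reporter units for chimeric NR-Gal4 proteins, exposed to chemicals for 24 h. Reporter mRNA quantified by RT-PCR and capillary electrophoresis; gain of signal fitted relative to DMSO.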
# [15] = target: Steroid hormone receptor ERR1 (Homo sapiens) (UniProt P11474); assay: ATG_ERRa_TRANS: Attagene TRANS-FACTORIAL HepG2 Assay for human Estrogen-Related Receptor alpha (ERRa) (AID 2282971; active = hit-call score of the fitted dose curve at least 0.9, where 1 is the maximum); details: HepG2 Attagene TRANS reporter, ERRa transactivation
# Summary of the method: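 HepG2 cells transiently transfected with GAL4-UAS reporter units and chimeric NR-Gal4 constructs; after 24 hour compound incubation, reporter mRNA quantified by RT-PCR, fluorescent labelling and capillary electrophoresis, gain of signal versus DMSO.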
# [16] = ATG_GAL4_TRANS: Attagene TRANS-FACTORIAL HepG2 Assay for GAL4 (Internal Marker) (AID 2282976; active = hit-call score of the fitted dose curve at least 0.9, where 1 is the maximum); details: HepG2 Attagene TRANS GAL4 internal marker reporter
# Summary of the method: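 Background-control readout: GAL4-UAS reporter transcript in transiently transfected HepG2 cells after 24 h compound exposure. Measured by RT-PCR, 6-FAM primer extension, HpaI digest and capillary electrophoresis; gain-of-signal fit versus DMSO.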
# [17] = target: Bile acid receptor (Homo sapiens) (UniProt Q96RI1); assay: ATG_FXR_TRANS: Attagene TRANS-FACTORIAL HepG2 Assay for Farnesoid X Receptor (FXR) (AID 2282979; active = hit-call score of the fitted dose curve at least 0.9, where 1 is the maximum;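 also: hits raise reporter mRNA above DMSO so AC50 marks FXR activation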); details: HepG2 Attagene TRANS FXR-GAL4 reporter transcription
# Summary of the method: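 HepG2 cells were transiently transfected with GAL4-UAS reporters driven by chimeric NR-Gal4 proteins and dosed for 24 h. Reporter mRNA was quantified by RT-PCR, fluorescent labelling, HpaI digestion and capillary electrophoresis, with gain of signal scored versus DMSO.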
# [18] = ATG_VDRE_CIS: Attagene CIS-FACTORIAL HepG2 Assay for human Vitamin D Receptor Element (VDRE) (AID 2282968); details: HepG2 VDRE cis-reporter transcription, actives raise or lower the signal
# Summary of the method: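 Steps: transfect HepG2 with multiple reporter transcription units; dose chemicals 24 h; isolate RNA; RT-PCR; label with 6-FAM primer extension; HpaI digest; capillary electrophoresis. Curves fitted both directions against DMSO.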
# [19] = target: Estrogen-related receptor gamma (Homo sapiens) (UniProt P62508); assay: ATG_ERRg_TRANS: Attagene TRANS-FACTORIAL HepG2 Assay for human Estrogen-Related Receptor gamma (ERRg) (AID 2282977; active = hit-call score of the fitted dose curve at least 0.9, where 1 is the maximum;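 also: hits increase reporter signal over DMSO so potencies reflect activators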); details: HepG2 Attagene TRANS reporter, ERRg transactivation
# Summary of the method: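 Induction of reporter transcripts through a chimeric NR-Gal4 protein is quantified in transfected human HepG2 liver cells after 24 h chemical exposure, using RT-PCR with capillary electrophoresis detection and DMSO as baseline.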
# Chain of X-box-binding protein 1 (Homo sapiens) (P17861 whole entry, looked up): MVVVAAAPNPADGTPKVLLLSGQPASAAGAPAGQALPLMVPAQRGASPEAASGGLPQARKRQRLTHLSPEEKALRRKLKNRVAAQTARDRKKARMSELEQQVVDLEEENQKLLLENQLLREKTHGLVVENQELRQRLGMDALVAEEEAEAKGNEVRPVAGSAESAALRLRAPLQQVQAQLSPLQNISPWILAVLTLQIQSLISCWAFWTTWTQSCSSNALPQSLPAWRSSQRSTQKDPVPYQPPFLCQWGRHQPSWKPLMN
# Chain of Oxysterols receptor LXR-alpha (Homo sapiens) (Q13133 whole entry, looked up, the tested form may be a part): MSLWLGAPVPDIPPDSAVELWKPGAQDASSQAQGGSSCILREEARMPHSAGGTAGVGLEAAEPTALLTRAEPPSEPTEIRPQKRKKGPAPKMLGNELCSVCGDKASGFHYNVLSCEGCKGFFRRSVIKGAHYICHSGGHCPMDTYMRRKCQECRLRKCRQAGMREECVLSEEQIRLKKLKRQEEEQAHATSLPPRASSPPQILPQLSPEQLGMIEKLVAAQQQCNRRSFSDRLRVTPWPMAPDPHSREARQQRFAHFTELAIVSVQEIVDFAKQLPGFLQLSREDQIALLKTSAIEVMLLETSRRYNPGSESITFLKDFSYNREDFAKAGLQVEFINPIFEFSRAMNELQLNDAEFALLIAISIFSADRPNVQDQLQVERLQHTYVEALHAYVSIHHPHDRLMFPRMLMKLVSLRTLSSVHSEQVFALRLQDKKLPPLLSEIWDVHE
# Chain of Glucocorticoid receptor (Homo sapiens) (P04150 whole entry, looked up, the tested form may be a part): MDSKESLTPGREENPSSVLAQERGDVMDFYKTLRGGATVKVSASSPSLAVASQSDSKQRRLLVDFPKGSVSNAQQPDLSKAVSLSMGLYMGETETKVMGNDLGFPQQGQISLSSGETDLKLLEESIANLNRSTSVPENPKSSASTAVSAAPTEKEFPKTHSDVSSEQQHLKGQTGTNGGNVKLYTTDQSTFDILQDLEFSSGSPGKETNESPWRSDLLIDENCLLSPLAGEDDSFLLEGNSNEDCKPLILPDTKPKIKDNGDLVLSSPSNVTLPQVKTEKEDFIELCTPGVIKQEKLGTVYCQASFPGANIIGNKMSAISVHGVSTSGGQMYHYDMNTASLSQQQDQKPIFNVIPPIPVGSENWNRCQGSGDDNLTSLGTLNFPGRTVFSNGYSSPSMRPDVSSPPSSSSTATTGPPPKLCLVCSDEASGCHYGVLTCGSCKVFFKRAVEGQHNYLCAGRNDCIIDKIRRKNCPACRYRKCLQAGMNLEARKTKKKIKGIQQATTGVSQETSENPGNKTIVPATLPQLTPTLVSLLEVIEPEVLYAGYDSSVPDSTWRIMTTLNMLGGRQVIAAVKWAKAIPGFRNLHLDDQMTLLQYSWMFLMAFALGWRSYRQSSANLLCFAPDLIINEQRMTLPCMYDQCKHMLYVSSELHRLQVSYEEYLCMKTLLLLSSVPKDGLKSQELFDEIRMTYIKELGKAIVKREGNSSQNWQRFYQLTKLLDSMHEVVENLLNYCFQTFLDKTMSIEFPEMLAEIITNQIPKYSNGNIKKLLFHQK
# Chain of Transcription factor Sp1 (Homo sapiens) (P08047 whole entry, looked up): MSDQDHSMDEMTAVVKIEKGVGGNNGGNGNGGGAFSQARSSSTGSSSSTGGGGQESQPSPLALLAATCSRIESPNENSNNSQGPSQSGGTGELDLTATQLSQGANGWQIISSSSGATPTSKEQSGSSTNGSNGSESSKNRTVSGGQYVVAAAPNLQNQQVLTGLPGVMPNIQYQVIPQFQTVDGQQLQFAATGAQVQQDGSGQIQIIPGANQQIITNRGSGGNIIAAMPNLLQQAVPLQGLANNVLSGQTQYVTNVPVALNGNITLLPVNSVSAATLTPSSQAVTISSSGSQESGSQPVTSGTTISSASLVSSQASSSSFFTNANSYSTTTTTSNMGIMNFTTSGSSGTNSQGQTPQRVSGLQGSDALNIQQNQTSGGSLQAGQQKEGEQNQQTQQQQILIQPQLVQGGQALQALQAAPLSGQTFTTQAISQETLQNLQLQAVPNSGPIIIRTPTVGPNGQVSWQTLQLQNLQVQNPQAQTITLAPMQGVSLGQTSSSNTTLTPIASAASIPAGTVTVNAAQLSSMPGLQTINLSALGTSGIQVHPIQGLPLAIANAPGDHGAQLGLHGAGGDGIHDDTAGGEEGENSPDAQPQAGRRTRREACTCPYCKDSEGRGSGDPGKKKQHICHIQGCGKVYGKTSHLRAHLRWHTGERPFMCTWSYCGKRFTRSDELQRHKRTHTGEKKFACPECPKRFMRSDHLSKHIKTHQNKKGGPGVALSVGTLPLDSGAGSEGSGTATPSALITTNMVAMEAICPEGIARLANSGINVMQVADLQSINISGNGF
# Chain of Signal transducer and activator of transcription 3 (Homo sapiens) (P40763 whole entry, looked up): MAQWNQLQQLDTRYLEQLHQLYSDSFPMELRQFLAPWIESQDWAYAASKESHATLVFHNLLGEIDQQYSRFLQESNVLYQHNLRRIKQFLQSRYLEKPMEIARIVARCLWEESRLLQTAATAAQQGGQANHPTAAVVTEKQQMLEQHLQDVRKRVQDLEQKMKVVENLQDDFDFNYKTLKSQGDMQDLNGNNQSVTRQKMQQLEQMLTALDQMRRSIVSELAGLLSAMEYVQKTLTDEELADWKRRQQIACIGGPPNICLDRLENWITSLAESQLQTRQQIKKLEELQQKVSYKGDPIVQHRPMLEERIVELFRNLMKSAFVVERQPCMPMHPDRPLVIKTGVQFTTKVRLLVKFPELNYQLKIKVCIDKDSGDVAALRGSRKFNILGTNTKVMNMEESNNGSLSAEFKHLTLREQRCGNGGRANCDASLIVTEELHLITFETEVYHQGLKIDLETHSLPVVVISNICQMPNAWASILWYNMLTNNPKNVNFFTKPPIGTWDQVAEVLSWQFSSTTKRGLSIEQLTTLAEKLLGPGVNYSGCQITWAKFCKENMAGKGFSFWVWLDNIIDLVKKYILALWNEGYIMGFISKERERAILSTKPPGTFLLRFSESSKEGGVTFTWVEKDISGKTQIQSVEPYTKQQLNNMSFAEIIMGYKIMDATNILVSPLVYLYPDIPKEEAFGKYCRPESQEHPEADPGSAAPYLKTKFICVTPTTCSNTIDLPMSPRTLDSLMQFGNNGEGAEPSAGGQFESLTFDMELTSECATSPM
# Chain of Nuclear receptor subfamily 1 group I member 3 (Homo sapiens) (Q14994 whole entry, looked up, the tested form may be a part): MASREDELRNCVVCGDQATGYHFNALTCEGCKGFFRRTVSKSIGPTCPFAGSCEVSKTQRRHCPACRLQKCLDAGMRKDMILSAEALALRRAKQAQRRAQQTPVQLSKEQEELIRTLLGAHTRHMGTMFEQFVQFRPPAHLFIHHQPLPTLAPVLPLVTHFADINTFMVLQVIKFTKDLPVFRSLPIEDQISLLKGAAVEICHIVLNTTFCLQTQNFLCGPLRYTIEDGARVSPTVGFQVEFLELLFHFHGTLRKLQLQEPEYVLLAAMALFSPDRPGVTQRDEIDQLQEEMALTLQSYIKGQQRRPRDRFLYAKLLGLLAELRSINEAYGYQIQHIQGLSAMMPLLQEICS
# Chain of Estrogen receptor (Homo sapiens) (P03372 whole entry, looked up, the tested form may be a part): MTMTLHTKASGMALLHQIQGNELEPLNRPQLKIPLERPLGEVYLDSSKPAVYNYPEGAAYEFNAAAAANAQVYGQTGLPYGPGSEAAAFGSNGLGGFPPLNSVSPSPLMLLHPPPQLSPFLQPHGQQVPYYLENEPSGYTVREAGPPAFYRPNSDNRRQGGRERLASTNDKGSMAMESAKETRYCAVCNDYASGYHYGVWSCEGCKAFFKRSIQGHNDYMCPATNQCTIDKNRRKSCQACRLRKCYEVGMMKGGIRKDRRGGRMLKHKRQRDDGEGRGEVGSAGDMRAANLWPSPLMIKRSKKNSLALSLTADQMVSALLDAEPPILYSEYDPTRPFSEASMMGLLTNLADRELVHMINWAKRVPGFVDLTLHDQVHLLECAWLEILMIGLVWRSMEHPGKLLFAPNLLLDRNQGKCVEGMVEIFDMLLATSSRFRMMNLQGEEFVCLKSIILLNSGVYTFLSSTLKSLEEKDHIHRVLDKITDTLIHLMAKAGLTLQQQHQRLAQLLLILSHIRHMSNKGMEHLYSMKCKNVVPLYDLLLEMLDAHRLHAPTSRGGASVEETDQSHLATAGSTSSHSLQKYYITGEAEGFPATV
# Chain of Bile acid receptor (Homo sapiens) (Q96RI1 whole entry, looked up, the tested form may be a part): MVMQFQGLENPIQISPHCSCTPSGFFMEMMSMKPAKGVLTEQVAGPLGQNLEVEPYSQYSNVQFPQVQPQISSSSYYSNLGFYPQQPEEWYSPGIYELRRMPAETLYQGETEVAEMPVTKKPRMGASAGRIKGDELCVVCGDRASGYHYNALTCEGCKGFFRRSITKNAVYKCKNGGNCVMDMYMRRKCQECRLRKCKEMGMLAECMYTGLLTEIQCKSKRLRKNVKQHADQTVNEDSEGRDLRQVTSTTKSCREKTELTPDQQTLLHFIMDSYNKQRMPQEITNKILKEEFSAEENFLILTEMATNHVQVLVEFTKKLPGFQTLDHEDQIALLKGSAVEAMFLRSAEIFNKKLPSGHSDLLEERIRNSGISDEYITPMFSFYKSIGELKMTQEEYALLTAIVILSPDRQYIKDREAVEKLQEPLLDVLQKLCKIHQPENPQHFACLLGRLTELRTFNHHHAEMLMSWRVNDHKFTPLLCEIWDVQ
# Chain of Steroid hormone receptor ERR1 (Homo sapiens) (P11474 whole entry, looked up, the tested form may be a part): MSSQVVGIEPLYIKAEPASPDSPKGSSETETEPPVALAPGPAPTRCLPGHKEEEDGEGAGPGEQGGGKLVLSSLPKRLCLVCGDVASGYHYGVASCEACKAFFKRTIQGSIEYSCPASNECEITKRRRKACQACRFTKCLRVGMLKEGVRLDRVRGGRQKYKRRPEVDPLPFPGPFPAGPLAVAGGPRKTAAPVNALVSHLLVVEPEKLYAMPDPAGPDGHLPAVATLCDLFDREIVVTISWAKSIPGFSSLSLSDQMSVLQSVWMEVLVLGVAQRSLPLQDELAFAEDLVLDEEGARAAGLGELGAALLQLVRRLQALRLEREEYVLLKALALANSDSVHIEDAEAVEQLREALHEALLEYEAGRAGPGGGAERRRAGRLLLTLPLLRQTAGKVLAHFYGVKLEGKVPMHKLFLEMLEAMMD
compound,measurement,setting,value
Fc1cccc(Cl)c1CCl,AC50,[1],100 µM (active)
same,AC50,[2],65.3 µM (active)
same,outcome,[3],inactive
same,outcome,[4],inactive
same,outcome,[5],inactive
same,AC50,[6],100 µM (active)
same,outcome,[7],inactive
same,outcome,[8],inactive
same,outcome,[9],inactive
same,outcome,[10],inactive
same,outcome,[11],inactive
same,outcome,[12],inactive
same,outcome,[13],inactive
same,outcome,[14],inactive
CNC(=O)N(C)c1nc2ccccc2s1,outcome,[1],inactive
same,outcome,[2],inactive
same,outcome,[3],inactive
same,outcome,[4],inactive
same,outcome,[5],inactive
same,outcome,[6],inactive
same,outcome,[7],inactive
same,outcome,[8],inactive
same,outcome,[9],inactive
same,outcome,[15],inactive
same,outcome,[16],inactive
same,outcome,[13],inactive
same,outcome,[17],inactive
same,outcome,[14],inactive
CN(C)C(=S)S,outcome,[1],inactive
same,outcome,[2],inactive
same,outcome,[3],inactive
same,outcome,[4],inactive
same,outcome,[5],inactive
same,outcome,[6],inactive
same,outcome,[7],inactive
same,outcome,[8],inactive
same,outcome,[18],inactive
same,outcome,[12],inactive
same,outcome,[16],inactive
same,AC50,[14],24.8 µM (active)
Clc1cccc(Cl)c1,outcome,[1],inactive
same,outcome,[2],inactive
same,outcome,[3],inactive
same,outcome,[4],inactive
same,outcome,[5],inactive
same,outcome,[6],inactive
same,outcome,[7],inactive
same,outcome,[8],inactive
same,outcome,[18],inactive
same,outcome,[11],inactive
same,outcome,[12],inactive
same,outcome,[16],inactive
same,outcome,[19],inactive
same,outcome,[13],inactive
O=C(NC(=O)c1c(F)cccc1F)Nc1cc(Cl)c(Oc2ncc(C(F)(F)F)cc2Cl)c(Cl)c1,outcome,[1],inactive
same,outcome,[2],inactive
same,outcome,[3],inactive
same,outcome,[4],inactive
same,outcome,[5],inactive
same,outcome,[6],inactive
same,outcome,[7],inactive
same,outcome,[8],inactive
same,outcome,[18],inactive
same,outcome,[10],inactive
same,outcome,[12],inactive
same,outcome,[17],inactive
CC1CC(=O)O1 (stereo unspecified),outcome,[1],inactive
same,outcome,[2],inactive
same,outcome,[3],inactive
same,outcome,[4],inactive
same,outcome,[5],inactive
same,outcome,[6],inactive
same,outcome,[7],inactive
same,outcome,[8],inactive
same,outcome,[18],inactive
same,outcome,[11],inactive
